Results reported in PubChem BioAssay (NCATS).
Inconclusive results are not listed. A call without a number means that no potency is given here. The source made the active and inactive calls. Calls follow the shape of the dose curve; as a rule, active = well fitted activation curve with a large enough effect; inconclusive = small, poorly fitted or top-dose-only effect; inactive = no such curve, though single readings can be large or run the other way.

Assay: qHTS for Activators of Parkin Expression: LOPAC Validation Assay (FLuc Reporter) (AID 720573)
Conditions: Cell line, PRKN promoter firefly luciferase reporter; series mostly up to 46.1 µM
Procedure, shortened: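 Readout is FLuc luminescence from neuronal reporter cells (Parkin promoter, FLuc plus NLuc) after 24 h compound exposure in dose response. Values normalized to neutral DMSO and positive-control compounds.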

**Q.** For `CN(C)CCCO[C@@H]1[C@H]2OC(C)(C)O[C@H]2O[C@@H]1[C@H](O)CO`, which Potency is on record?
**A.** inactive

**Q.** With `Nc1ncnc2c1ncn2[C@@H]1O[C@H](COP(=O)(O)OP(=O)(O)OP(=O)(O)OP(=O)(O)OC[C@@H]2O[C@H](n3cnc4c(N)ncnc43)[C@@H](O)[C@H]2O)[C@@H](O)[C@H]1O` as the molecule, how does the Potency read?
**A.** inactive

**Q.** Which Potency does the source give for `CCCCCCCC/C=C\CCCCCCCC(=O)NCCO` here?
**A.** inactive

**Q.** With `NCCCCC(=O)O` as the molecule, how does the Potency read?
**A.** inactive

**Q.** With `CC(C)(C=O)Cc1cc(C(C)(C)C)c(O)c(C(C)(C)C)c1` as the molecule, how does the Potency read?
**A.** inactive

**Q.** For `C[N+]1(C)C2CC(OC(=O)[C@H](CO)c3ccccc3)CC1C1OC12` (some centres not stated), which Potency is on record?
**A.** inactive

**Q.** With `NO` as the molecule, how does the Potency read?
**A.** inactive

**Q.** Which Potency does the source give for `N#C/C(=C\c1ccc(O)c(O)c1)C(=O)NCc1ccccc1` here?
**A.** inactive

**Q.** For `NC[C@@H]1O[C@H](C23CC4CC(CC(C4)C2)C3)Cc2c1ccc(O)c2O`, which Potency is on record?
**A.** inactive

**Q.** Which Potency does the source give for `COc1cc(OC)c(/C=C2/C(=O)Nc3ccccc32)c(OC)c1` here?
**A.** inactive

**Q.** Which Potency does the source give for `OCC1O[C@H]([S-])[C@H](O)[C@@H](O)[C@@H]1O.[Au+]` (some centres not stated) here?
**A.** inactive

**Q.** For `CC1OC1P(=O)(O)O` (configuration not stated), which Potency is on record?
**A.** inactive

**Q.** With `Oc1ccc(C2CNCc3sccc32)cc1O` (configuration not stated) as the molecule, how does the Potency read?
**A.** inactive

**Q.** Which Potency does the source give for `CN1[C@@H](CC(=O)c2ccccc2)CCC[C@H]1C[C@H](O)c1ccccc1` here?
**A.** inactive

**Q.** With `Oc1cc2c(cc1O)CN(C(=S)NCCc1ccc(Cl)cc1)CCC2` as the molecule, how does the Potency read?
**A.** inactive

**Q.** For `NC(=S)c1ccc[n+]([C@@H]2O[C@@H](COP(=O)([O-])OP(=O)(O)OC[C@H]3O[C@@H](n4cnc5c(N)ncnc54)[C@H](OP(=O)(O)O)[C@@H]3O)C(O)C2O)c1` (some centres not stated), which Potency is on record?
**A.** inactive

**Q.** For `CC1CN(S(=O)(=O)c2cccc3cnccc23)CCN1` (configuration not stated), which Potency is on record?
**A.** inactive
